Hits are enriched below; roughly 2.9% of the tested compounds scored in any of these assays.
ZTA DNA inh = counter-screen for EBNA-1 inhibitors: inhibitors of Epstein-Barr virus ZTA; ZTA-DNA binding, fluorescence polarization; AID 2234; actives 0.15% (n = 320,000); P03206; inhibition, % at 11 µM; in the data active = inhibition above about 33%
EBNA-1 inh = blocks EBNA-1 binding to DNA | EBNA-1 DNA binding, fluorescence polarization | inhibition, % at 14.8 µM | AID 1950 | actives 0.34% (n = 300,000); in the data active = inhibition above about 28%
PAFAH1B2 FP inh = PAFAH1B2 (human) inhibition. P68402. recombinant PAFAH1B2, FP-rhodamine activity probe, fluorescence polarization. inhibition, % at 3.39 µM. actives 1.2% (n = 340,000). AID 492953;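 active = inhibition above the mean of all tested compounds plus 3 SD, cut at about 24% in these data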
PAFAH2 inh = inhibitors of human PAFAH2; Q99487; recombinant PAFAH2, FP-rhodamine activity probe, fluorescence polarization; inhibition, % at 3.39 µM; actives 0.99% (n = 340,000); AID 492956;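 active = inhibition above the mean over all tested compounds plus 3 SD, cut at about 30% in these data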;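 note: inhibitors block probe labeling of enzyme so polarization drops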
PAFAH1B3 FP inh = inhibitors of human PAFAH1B3. recombinant PAFAH1B3, FP-rhodamine probe, fluorescence polarization. actives 0.28% (n = 340,000). inhibition, % at 3.39 µM. Q15102;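 active = inhibition above the screen-wide average of all tested compounds plus 3 SD, cut at about 25% in these data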
pPAFAH FP inh = pPAFAH (human) enzyme inhibition; Q13093; recombinant pPAFAH, FP-rhodamine probe fluorescence polarization; inhibition, % at 3.39 µM; actives 1.5% (n = 330,000); AID 463082;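 active = inhibition above the mean inhibition across the screen plus 3 SD, cut at about 25% in these data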;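 note: inhibitors block binding of the rhodamine activity-based probe so polarization drops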
Target sequence (Q13093 whole entry, looked up): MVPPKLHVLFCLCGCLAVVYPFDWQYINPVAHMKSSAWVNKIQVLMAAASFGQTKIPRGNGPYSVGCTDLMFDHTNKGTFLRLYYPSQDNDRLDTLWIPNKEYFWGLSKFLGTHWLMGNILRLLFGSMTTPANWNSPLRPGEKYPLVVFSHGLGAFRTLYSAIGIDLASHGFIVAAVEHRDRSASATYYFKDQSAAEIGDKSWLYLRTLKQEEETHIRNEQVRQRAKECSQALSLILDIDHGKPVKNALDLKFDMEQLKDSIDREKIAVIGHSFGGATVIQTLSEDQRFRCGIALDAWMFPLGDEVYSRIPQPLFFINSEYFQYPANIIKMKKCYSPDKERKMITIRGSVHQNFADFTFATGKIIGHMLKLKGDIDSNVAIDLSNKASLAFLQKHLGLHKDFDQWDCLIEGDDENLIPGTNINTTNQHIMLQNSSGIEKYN
Each line names hits and unclear results; the compound was inactive in the other large screens.

CCOc1ccc(NC(=O)CN(C)C(=O)c2sccc2-c2ccccc2)cc1OCC	none (no result: ZTA DNA inh, EBNA-1 inh, pPAFAH FP inh)
Cc1ccc(CNC(=O)COC(=O)C2CC2)cc1	none (no result: EBNA-1 inh)
NC(=O)NC(=O)COC(=O)/C=C/c1cccs1	none
CCCCOc1ccc(C2OC34CCCCC3C(C#N)(C#N)C2(C#N)C(=N)O4)cc1 (configuration not stated)	PAFAH1B2 FP inh 39, PAFAH2 inh 42, PAFAH1B3 FP inh 57
CCN(CC)C(=O)Cn1nc(-c2ccncc2)nc1SCC(=O)Nc1ccc(OC)cc1	none
Cc1ccc(/C=C2\SC(N3CCN(C(c4ccccc4)c4ccccc4)CC3)=NC2=O)o1	pPAFAH FP inh 27
C#CCOCCOCCOCCNc1nc(N2CCN(C(=O)CCCCCCCCCCNC(=O)[C@H]([C@@H](C)CC)n3cc(CCCCN=C(N)N)nn3)CC2)nc(N2CCN(C(=O)CCCCCCCCCCNC(=O)[C@H](CCCCN)n3cc(C[C@@H](C)CC)nn3)CC2)n1	ZTA DNA inh 126 (no result: PAFAH1B2 FP inh, PAFAH2 inh, PAFAH1B3 FP inh)
Cc1ccc(O)c(N=CC2=C(O)c3ccccc3C2=O)c1	pPAFAH FP inh 30
O=c1[nH][nH]c(-c2ccccc2)c1-c1ccccc1	PAFAH1B2 FP inh 25 (no result: ZTA DNA inh, EBNA-1 inh, pPAFAH FP inh)
O=C(CSc1n[nH]c(-c2ccc(S(=O)(=O)N3CCCCC3)cc2)n1)Nc1nccs1	PAFAH1B2 FP inh 39
O=C(NNC(=S)NC(=O)C12CC3CC(CC(C3)C1)C2)c1ccncc1	PAFAH1B2 FP inh 45
CSc1cccc(NC(=O)/C=C/c2ccco2)c1	pPAFAH FP inh 25
N#Cc1c(SCC(N)=O)nsc1SCc1ccccc1Cl	none
CC(=O)Nc1ccc2c(c1)C(C)(C)C(C)N2C (configuration not stated)	ZTA DNA inh 60, EBNA-1 inh 45 (no result: PAFAH1B2 FP inh, PAFAH2 inh, PAFAH1B3 FP inh)
CC(C)(C)c1ccc(NC(=O)CSc2n[nH]c(=O)n2C2CC2)cc1	none (no result: ZTA DNA inh, EBNA-1 inh)
Cc1ccc(-c2nn(-c3ccccc3)cc2C=O)o1	none
CCC(C)Sc1ccc(-c2nc3ccc(C)cn3c2NCc2ccccc2)cc1OC (configuration not stated)	pPAFAH FP inh 27
Cc1cccc(N2CC34C=CC(O3)C(C(=O)O)C4C2=O)c1 (configuration not stated)	none
Nc1cc(S(=O)(=O)O)cc2ccc(S(=O)(=O)O)cc12	none (no result: ZTA DNA inh, EBNA-1 inh, pPAFAH FP inh)
Oc1c(Br)cc(Br)cc1C=Nc1cccc2ncccc12	pPAFAH FP inh 28
CCCCNC(=O)COC(=O)CCC(=O)c1ccc(Cl)cc1	none
CSCCC(NS(=O)(=O)c1ccc(Cl)cc1)C(=O)OCc1cccc(Cl)c1 (configuration not stated)	PAFAH1B2 FP inh 33
CC(=O)c1ccc(NC(=O)CN2C(=O)/C(=C/C(C)=C/c3ccccc3)SC2=S)cc1	none (no result: ZTA DNA inh, EBNA-1 inh, pPAFAH FP inh)
Cc1cc(C(=O)NNC(=S)NC2CCCCC2)cs1	none
COc1cc(/C=C/C(=O)OCC(=O)NC(=O)NCc2ccco2)ccc1OC(F)F	none (no result: ZTA DNA inh, EBNA-1 inh)
COC(=O)[C@H](Cc1ccccc1)NC(=O)NCc1ccccc1	none
CCNC(=O)n1nccc1C(C)Oc1ccc(Cl)cc1 (configuration not stated)	PAFAH1B2 FP inh 58
CCN(C1CCCCC1)S(=O)(=O)c1ccc(S(=O)(=O)N2CCN(CCC#N)CC2)cc1	PAFAH1B2 FP inh 25
NS(=O)(=O)c1ccc(NC(=O)COC(=O)C2CCCCC2)cc1	none
COc1ccc2oc(C(=O)OCC(=O)Nc3ccccc3OC)c(C)c2c1	none
O=S(=O)(Nc1ccc(Cc2ccncc2)cc1)c1ccc(Cl)c(Cl)c1	pPAFAH FP inh 25
Cc1ccc(C(=O)O)cc1-c1ccc(/C=C2/NC(=O)N(c3ccccc3)C2=O)o1	pPAFAH FP inh 29
FC(F)(F)c1cccc(N2CCN(C(=S)NCC3CCCO3)CC2)c1 (configuration not stated)	pPAFAH FP inh 30
N#Cc1c(SCC(N)=O)nsc1SCc1ccc(Cl)cc1	PAFAH1B2 FP inh 30
COc1cccc2c1OCC(CN1CCN(Cc3ccccc3F)C(CCO)C1)=C2 (configuration not stated)	ZTA DNA inh 130, EBNA-1 inh active

Screening results as filed in PubChem BioAssay.
